From PubChem BioAssay (NCATS)
Records with an inconclusive call do not appear. A number with no mark means an inactive call. Calls of active or inactive are those of the source. Calls come from the whole dose curve; as a rule, active = well fitted cell-killing curve with a large enough effect; inconclusive = small, poorly fitted or top-dose-only effect; inactive = flat fitted curve, though single readings scatter. Starred links: 1 amine or outer side, 2 acyl side, 3 side chain; linkers in the order of their positions; H or OH if unused. Positions of bridges follow the written chain, without caps; N, C: chain ends. Non-standard residues stand in square brackets, D forms with d. Residues, ends and D or L forms follow the SMILES beside them. ξ: configuration not given here. *: point of attachment. X3 = C[C@@H](Oc1ccc([C@H](N[*:1])C(=O)[*:2])cc1)[C@]1(/C=C\C(=O)[*:3])CO1; d(aIle) = CC[C@H](C)[C@@H](N)C(=O)O; X2 = CC(C)[C@@H](O)C(C)C(=O)*; ξNMeF = CNC(Cc1ccccc1)C(=O)O; ξT = CC(O)C(N)C(=O)O; ξS = NC(CO)C(=O)O
% is set by controls: 0 for no effect and ±100 for the full control effect; potency is the fitted concentration of half-maximal effect.

Assay: HPAF-II Cancer Cell Toxicity qHTS against the NCATS CANVASS Library (AID 1347346); note: nearly all actives have a fitted effect of over 55% in size
Conditions: HPAF-II viability, CellTiter-Glo ATP luminescence, 72 h; series mostly up to 38.3 µM; activity change, negative = cytotoxicity: at the top concentration
Description: Natural products and their derivatives continue to be wellsprings of nascent therapeutic potential. However, many laboratories have limited resources for biological evaluation, leaving their previously isolated or synthesized compounds largely or completely untested. To address this issue, the Canvass library of natural products was assembled (https://tripod.nih.gov/canvass), in collaboration with academic and industry researchers, for quantitative high-throughput screening (qHTS) across a diverse set of cell-based and biochemical assays. The pure (>85% purity by liquid chromatography/mass spectrometry [LC/MS]) Canvass library of 346 natural products were submitted by 45 academic laboratories and companies around the world. We collected pure natural products to circumvent deconvolution and structure elucidation due to time and resource limitations. The library was formatted into 1536-well plates and evaluated in 50 qHTS (in an 11-pnt concentration series) bioassays with broad scope of disease-relevant mechanisms. The resulting data set from 50 different assays was then systematically analyzed to identify overall trends and specific natural products with interesting biological activities. Reported herein are the results of each individual qHTS and their corresponding assay protocol. National Center for Advancing Translational Sciences (NCATS), Rockville, MD National Institute of Health (NIH), Bethesda, Maryland
Cancer Cell Toxicity protocol for cell lines COV-362, OV-KATE, OV-SAHO, UWB1.289, UWB1.289-WTBRCA1, HEK-293, HPAF-II, Panc-1005, SW1088, or U-118MG. 1.#In a 1536 well, white solid bottom tissue culture plates (Corning 7494), corresponding cells (COV-362, OV-KATE, OV-SAHO, UWB1.289, UWB1.289-WTBRCA1, HEK-293, HPAF-II, Panc-1005, SW1088, or U-118MG) were dispensed in each well at a final concentration of 1000 cells / well (6uL volume) using the Multidrop Combi (Thermo Fisher Scientific) dispenser. 2.#The plates were incubated for 4 hours at 37 degrees C/5% CO2/95% Rh. 3.#Compounds were pin transferred (~23nL volume) via Wako Pin-tool (Wako Automation, Richmond VA) equipped with a 1536 pin head. The assay plates were treated with compounds in an 11-pnt concentration series with a final concentration range of […] to 85uM. 4.#Bortezomib was used as a single dose control (0.5mM column 4, rows 1 - 32) at a final concentration of 1.9uM and as a 16pnt titration (1mM; 1:2 dilution; 16-points; n = 2; column 3, rows 1 - 32) with final concentration range of 0.1nM - 3.8uM. 5.#The assay plates were incubated for 72 hours at 37 degrees C/5% CO2/95% Rh. 6.#3uL CellTiter-Glo detection reagent was then added to the plates (columns 2 - 48, rows 1 - 32) and incubated at room temperature for additional 15min. 7.#Luminescence signal was acquired via the ViewLux plate reader (PerkinElmer) using a clear filter, 2 second exposure and 2x binning settings.
In the case of C/C=C1/CN2C3CC1C1=CCC(=O)N4c5ccccc5[C@@]3(C[C@@H]2C2=C[C@H]3C5CC6N(CC[C@@]67c6ccccc6N(C2=O)[C@@H]37)C/C5=C/C)[C@H]14 (some centres not stated), the Potency is reported as 18.8 µM (active). With C/C=C/[C@@H]1[C@H]2C[C@@H](C)CC[C@@H]2C(C)=C[C@H]1C(=O)c1c(O)c(-c2ccc(O)cc2)c[nH]c1=O the Potency was 13.3 µM (active). With CO[C@@H](/C=C/CC/C=C/C(=O)O)[C@@H](O)[C@H](C)/C=C(\C)[C@H](O)[C@H](C)C(=O)CCCC1CC(=O)NC(=O)C1 the “activity change, negative = cytotoxicity” value was -0.388%. In the case of CO[C@H]([C@@H](C)[C@H]1O[C@]1(C)C[C@H](C)/C=C/C=C(\C)[C@H]1O[C@@H](CC(=O)O)CC[C@@H]1C)[C@@H](C)O, the Potency is reported as 0.0266 µM (active). With C1=C2CCCN[C@H]2C2CC1[C@H]1CCCCN1C2 (some centres not stated) the “activity change, negative = cytotoxicity” value was -0.693%. With C/C=C(\C)C(=O)O[C@@H]1[C@@H](O)[C@@H]2O[C@H]3[C@H](O[C@@H](CCCCC)CCCCCCC(=O)CCC(=O)OC[C@@H](O2)[C@H]1OC(=O)/C=C/c1ccccc1)O[C@H](C)[C@H](OC(C)=O)[C@@H]3O the Potency was 0.133 µM (active). In the case of CC[C@@H]1CN2CCC3(Nc4cccc(OC)c4C3=O)[C@@H]2C[C@@H]1/C(=C\OC)C(=O)OC (some centres not stated), the “activity change, negative = cytotoxicity” value is reported as -5.28%. In the case of CCCCC1CC[C@H]2CCCC(CCC)N12 (some centres not stated), the “activity change, negative = cytotoxicity” value is reported as -16.9%. For O[C@H]1C=C[C@@]23CCN(Cc4cc5c(cc42)OCO5)[C@@H]3C1, the “activity change, negative = cytotoxicity” value was 10.3%. With C[C@]12CCC3[C@@H](CC[C@@H]4C[C@@H](O)CC[C@]34CO)[C@@]1(O)CC[C@@H]2C1=CC(=O)OC1 (some centres not stated) the Potency was 2.98 µM (active). For C=CC(C)(C)[C@@]12C[C@H]3C(=O)N/C(=C/c4cnc[nH]4)C(=O)N3[C@@H]1Nc1ccccc12, the “activity change, negative = cytotoxicity” value was 5.36%. For CC[C@H](C)[C@H]1NC(=O)[C@@H](NC(=O)C(C)[C@H](O)C(C)C)[C@@H](C)OC(=O)C2COC(=O)CNC(=O)/C=C\[C@]3(CO3)[C@@H](C)Oc3ccc(cc3)[C@H](NC1=O)C(=O)N(C)C(Cc1ccccc1)C(=O)NC(C(C)O)C(=O)N2 (some centres not stated) (X2-T[d(aIle)][X3][ξNMeF][ξT][ξS]; ester 1-C; linker 3-6 via G), the “activity change, negative = cytotoxicity” value was -14.5% [at 22.9 µM]. In the case of CCCC[C@@H]1CC[C@H]2CCCC(CCCO)N12 (some centres not stated), the “activity change, negative = cytotoxicity” value is reported as 0.703%. For C/C(=C\[C@H](C)C(=O)C[C@H](O)CC1CC(=O)NC(=O)C1)[C@@H]1OC(=O)/C=C/CC/C=C/C=C/[C@@H]1C, the Potency was 0.0943 µM (active). With C/C=C1/CN2CC[C@@]34c5ccccc5N(C)[C@@H]3[C@@H]2C[C@@H]1[C@H]4C(=O)OC the “activity change, negative = cytotoxicity” value was -10.8%. In the case of C=C[C@H]1CN2CCc3c([nH]c4cccc(OC)c34)[C@@H]2C[C@@H]1/C(=C\OC)C(=O)OC, the “activity change, negative = cytotoxicity” value is reported as 0.229%. With c1ccc2nc3c(cc2c1)[nH]c1ccccc13 the “activity change, negative = cytotoxicity” value was -19.5%. In the case of C=C[C@]12C=CCN3CC[C@@]4(c5ccccc5NC(=O)[C@@H]4C1)[C@@H]32, the “activity change, negative = cytotoxicity” value is reported as 3.46%. For C=CC(C)(C)[C@@]12C[C@H]3C(=O)N/C(=C\c4cnc[nH]4)C(=O)N3[C@@H]1Nc1ccccc12, the “activity change, negative = cytotoxicity” value was 0.113%. With C[N+](C)(C)CCc1c[nH]c2ccccc12 the “activity change, negative = cytotoxicity” value was 0%. In the case of C[C@]12CC(O)C3[C@@H](CC[C@@H]4C[C@@H](O)CC[C@]34CO)[C@@]1(O)CC[C@@H]2C1=CC(=O)OC1 (some centres not stated), the Potency is reported as 10.6 µM (active). In the case of CO[C@H]1C[C@H](O[C@H]2[C@@H](O)C[C@H](O[C@H]3CC[C@]4(C=O)[C@H]5CC[C@]6(C)C(C7=CC(=O)OC7)CC[C@]6(O)[C@@H]5CC[C@]4(O)C3)O[C@@H]2C)O[C@H](C)[C@H]1O[C@H]1C[C@@H](OC)[C@@H](O[C@@H]2O[C@H](CO)[C@@H](O)[C@H](O)[C@H]2O)[C@@H](C)O1 (some centres not stated), the Potency is reported as 0.376 µM (active). With CC(C)CC1C(=O)O[C@H](C(C)C)C(=O)N(C)C(CC(C)C)C(=O)O[C@@H](C(C)C)C(=O)N(C)C(CC(C)C)C(=O)O[C@H](C(C)C)C(=O)N(C)C(CC(C)C)C(=O)O[C@@H](C(C)C)C(=O)N1C (some centres not stated) the Potency was 5.95 µM (active). For CC[C@H]1CN2CCc3c([nH]c4cccc(OC)c34)[C@@H]2C[C@@H]1/C(=C\OC)C(=O)OC, the “activity change, negative = cytotoxicity” value was -12.9%. In the case of CO[C@H]1[C@H](O[C@H]2CC[C@]3(C=O)[C@H]4CC[C@]5(C)[C@@H](C6=CC(=O)OC6)CC[C@]5(O)[C@@H]4CC[C@]3(O)C2)O[C@H](C)[C@H](O)[C@@H]1OC, the Potency is reported as 0.335 µM (active). In the case of C=C(C)[C@H]1C(=O)c2c3c(cc4c5c(n1c24)[C@@]1(C)[C@@H](CC[C@H]2[C@](C)(/C=C/C=C(\C)C(=O)O)[C@@H](O)CC[C@@]21C)C5)C1=CC(C)(C)OC(C)(C)[C@H]1[C@@H]3O, the Potency is reported as 5.95 µM (active). For CC[C@]12C=CCN3CC[C@]4(C(=C(C(=O)OC)C1)Nc1ccccc14)[C@@H]32, the “activity change, negative = cytotoxicity” value was -16%.
